The results in this text go back to PubChem BioAssay (EPA / NIEHS).

Usually AC50 stands for the concentration at which the activity in the assay is half-maximal.

Active and inactive are the calls of the source. Rule for the calls: active = hit-call score of the fitted dose curve at least 0.9, where 1 is the maximum; inactive = score below 0.9.

A short description of the assay: ATG_M_06_CIS: Attagene CIS-FACTORIAL HepG2 Assay for M06 Transcription Factor (Internal Marker) (AID 2282950). Particulars: HepG2 Attagene CIS-FACTORIAL M06 internal marker reporter; actives raise or lower the signal. As for the experimental part:
ATG_CIS is a cell-based, multiplexed-readout assay that uses HepG2, a human liver cell line, with measurements taken at 24 hours after chemical dosing in a 24-well plate.ATG_M_06_CIS is one of 52 assay component(s) measured or calculated from the ATG_CIS assay. It is designed to make measurements of mRNA induction, a form of inducible reporter, as detected with fluorescence intensity signals by Reverse transcription polymerase chain reaction (RT-PCR) and Capillary electrophoresis technology.Data from the assay component ATG_M_06_CIS was analyzed into 1 assay endpoint. This assay endpoint, ATG_M_06_CIS, was analyzed with bidirectional fitting relative to DMSO as the negative control and baseline of activity. Using a type of inducible reporter, measures of mRNA for gain or loss-of-signal activity can be used to understand the background control at the transcription factor-level as they relate to the gene . Furthermore, this assay endpoint can be referred to as a secondary readout, because this assay has produced multiple assay endpoints where this one serves a background control function. To generalize the intended target to other relatable targets, this assay endpoint is annotated to the background measurement intended target family, where the subfamily is internal marker.
Human liver HepG2 cells are transiently transfected with multiple reporter transcription units (MRTUs) in 6-well plates using FuGene 6 reagent (Roche; 3 ml FuGene/1 mg DNA). The MRTU constructs are regulated by a cis-regulating element (promoter). […] A major difference between the CIS and TRANS system is that in CIS activities of endogenous TFs are measured, whereas the TRANS assay evaluates changes in activities of exogenous, chimeric NR-Gal4 proteins. […] At the end of 24 hour incubation, total RNA was isolated using TriZol reagent (Invitrogen). The isolated RNA is then reverse-transcribed using oligo(dT) primer and Mo-MLV reverse transcriptase (Invitrogen) with DNAse I (Ambion) treatment for 30 min. The one-tenth of the produced cDNA was amplified by PCR using Taq DNA polymerase (Invitrogen) and two reporter sequence-specific primers. The PCR products were fluorescently labeled by primer extension with 6-arboxyfluorescein (6-FAM) 5'-labeled reporter sequence-specific primer (2 min at 95 C, 20 s at 68 C and 10 min at 72 C) and these products were digested with 5U of HpaI (New England Biolabs) for 2h at 37 C. The fragments were purified using Qiaquick PCR columns (Qiagen), analyzed on an ABI 3130xL genetic analyzer (Applied Biosystems) with peak positions identified by using a set of X-rhodamine (ROX)-labeled MapMarker1000 molecular weight standards (BioVentures). The raw capillary electrophoresis data was processed using Attagraph software (Attagene).
Take `Cc1cc(SCc2sc(-c3ccc(C(F)(F)F)c(F)c3)nc2C)ccc1OCC(=O)O`: the result was inactive.
Turning to `C=CCOC(N)=O`, the compound was called inactive.
Take `Cc1cc(Cl)ccc1O`: the outcome was inactive.
The same measure, in the same setting: the result for `CCOC(=O)OC1=C(c2cc(C)ccc2C)C(=O)NC12CCC(OC)CC2` (stereo not given) reads “inactive”.
Take `C#C[C@]1(O)CC[C@H]2[C@@H]3CCC4=CC(=O)CC[C@]4(C)[C@H]3CC[C@@]21C`: the call was inactive.
On the same count and under the same terms, under `CC(C)[C@@H](Nc1ccc(C(F)(F)F)cc1Cl)C(=O)OC(C#N)c1cccc(Oc2ccccc2)c1` (stereo not given in full) stands “inactive”; under `O=C(NC(=O)c1c(F)cccc1F)Nc1cc(Cl)c(OC(F)(F)C(F)C(F)(F)F)cc1Cl` (stereo not given), “inactive”.
Still for that read-out and setting: the result for `[Cl][Sn]([c]1ccccc1)([c]1ccccc1)[c]1ccccc1` reads “inactive”; that for `O=C(O)COc1cc(Cl)c(Cl)cc1Cl`, “inactive”.
In the case of `COc1ccccc1N`, the compound was classed as inactive.
On to `CCOC(=O)C(SP(=S)(OC)OC)c1ccccc1` (stereo not given), for which the outcome was inactive.
Take `CC(C)C(C)(N)C#N` (stereo not given): the compound was called inactive.
The same measure, in the same setting: under `Cc1cc(Cl)ccc1OC(C)C(=O)O` (stereo not given) stands “inactive”; under `Cc1cc(C(F)(C(F)(F)F)C(F)(F)F)ccc1NC(=O)c1cccc(I)c1C(=O)NC(C)(C)CS(C)(=O)=O`, “inactive”.
With `CCCCCCCCCCCCCCC(Br)C(=O)O` (stereo not given), the AC50 is 183 µM (active).
For `CCOC(=O)CCN(SN(C)C(=O)Oc1cccc2c1OC(C)(C)C2)C(C)C`, the compound was called inactive.
`Nc1nc(=S)[nH][nH]1`: the call was inactive.
The same measure, in the same setting: under `O=[N+]([O-])c1cc([As](=O)(O)O)ccc1O` stands “inactive”; under `Nc1ccc(N)cc1`, “inactive”; under `O=C1C=CC(=O)c2ccccc21`, “inactive”.
Still for that read-out and setting: the result for `Oc1ccc(Cc2ccc(O)cc2)cc1` reads “inactive”; that for `N#Cc1ccncc1`, “inactive”; that for `C#CCOC(=O)/C=C(C)/C=C/CC(C)CCCC(C)C` (stereo not given), “inactive”.
Still for that read-out and setting: the result for `COC(=O)c1cc(Oc2ccc(Cl)cc2Cl)ccc1[N+](=O)[O-]` reads “inactive”; that for `CC(C)(C)c1ccccc1O`, “inactive”; that for `CCCCOC(=O)COC(=O)c1ccccc1C(=O)OCCCC`, “inactive”.
With `CC(C=O)Cc1ccc2c(c1)OCO2` (stereo not given), the call was inactive.
Same read-out and setting: the result for `O=C(Cl)OCCOCCOC(=O)Cl` reads “inactive”; that for `CCOC(=O)Cc1ccccc1`, “inactive”; that for `CCCCCCCCCCCCBr`, “inactive”.
For the compound `CN(C)c1ccc(N=O)cc1`, the call was inactive.
Still for that read-out and setting: the result for `CC1CC(=O)O1` (stereo not given) reads “inactive”.
On to `CC(C)O.CC(C)O.OCCN(CCO)CCO.OCCN(CCO)CCO.[Ti]`, for which the compound was called inactive.
Take `CC(C)(C)c1ccc(CCOc2ncnc3ccccc23)cc1`: the compound was called inactive.
Regarding `NC(=O)CCl`, the compound was classed as inactive.
As to `CCN(CCO)CCO`, the call was inactive.
Take `O=[N+]([O-])c1ccc(Nc2ccccc2)cc1`: the compound was classed as inactive.
Take `O=C(O)C1(c2ccc3c(c2)OC[C@H](Cc2ccc(-c4ccccc4)cc2)[C@H]3O)CCCC1`: the outcome was inactive.
Take `Oc1c(Br)cc(Br)cc1Br`: the result was inactive.
On to `NNCCO`, for which the outcome was inactive.
